Shown are actives, neighbours in structure and some others; about 5.4% of the full set was active somewhere.
Beta cell apopt = blocks beta cell apoptosis. INS-1E cytokine-induced death, ATP luminescence, 48 h; percent of positive-control rescue, neutral wells zero. protection from apoptosis, % (test concentration not listed). 300,000 tested, 0.8% active. AID 435005;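 active = Every replicate reaches about 75%, or at least half do and their mean reaches it too, limit read from the data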;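 also: 0% = cytokine-treated negative control wells and 100% = positive control rescue; higher means more ATP so stronger rescue from cytokine killing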
Mdm2 MdmX PPI = disrupts the human Mdm2-MdmX interaction; SaOS-2 split-luciferase Mdm2/MdmX complementation, luminescence; O15151+Q00987; inhibition, % at 8 µM; 330,000 tested, 3% active;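 active = inhibition of at least 50% at 8 µM in the primary screen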
Target sequence (O15151 whole entry, looked up): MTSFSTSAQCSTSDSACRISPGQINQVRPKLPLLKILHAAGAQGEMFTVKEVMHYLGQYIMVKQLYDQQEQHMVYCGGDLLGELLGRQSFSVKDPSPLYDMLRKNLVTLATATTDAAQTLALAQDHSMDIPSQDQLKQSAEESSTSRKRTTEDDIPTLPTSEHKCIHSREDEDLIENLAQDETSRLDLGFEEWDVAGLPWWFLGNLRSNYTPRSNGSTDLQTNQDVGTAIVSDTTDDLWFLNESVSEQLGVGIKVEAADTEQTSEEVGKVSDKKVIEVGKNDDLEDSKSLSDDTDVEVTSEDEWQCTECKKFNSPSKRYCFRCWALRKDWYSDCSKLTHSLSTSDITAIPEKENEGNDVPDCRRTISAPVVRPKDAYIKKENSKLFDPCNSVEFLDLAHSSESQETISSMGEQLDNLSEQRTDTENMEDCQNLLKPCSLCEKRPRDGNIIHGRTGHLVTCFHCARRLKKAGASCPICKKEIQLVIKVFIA
Target sequence (Q00987 whole entry, looked up): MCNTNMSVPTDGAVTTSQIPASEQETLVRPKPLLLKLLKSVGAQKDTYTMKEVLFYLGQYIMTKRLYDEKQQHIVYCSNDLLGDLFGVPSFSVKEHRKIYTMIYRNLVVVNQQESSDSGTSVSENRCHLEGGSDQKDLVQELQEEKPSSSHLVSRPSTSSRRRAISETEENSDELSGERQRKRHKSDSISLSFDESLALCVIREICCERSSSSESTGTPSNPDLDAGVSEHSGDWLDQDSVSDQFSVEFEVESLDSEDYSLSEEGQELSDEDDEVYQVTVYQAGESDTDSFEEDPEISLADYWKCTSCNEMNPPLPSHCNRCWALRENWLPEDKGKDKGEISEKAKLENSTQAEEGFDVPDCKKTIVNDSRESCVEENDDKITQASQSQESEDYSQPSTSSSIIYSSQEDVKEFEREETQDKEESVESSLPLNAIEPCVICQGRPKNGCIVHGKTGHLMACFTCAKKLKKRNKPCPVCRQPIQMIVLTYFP
CSC inhib = blocks cancer stem cells. cancer stem cell-like cells viability, luminescence. inhibition, % at 7.5 µM. 300,000 tested, 1.1% active. AID 2717; in the data active = inhibition above about 75%; tested in HMLE shEcad cells
SKKanGAS inh = blocks kanamycin growth of S. pyogenes SKKanGAS strain. BacTiter-Glo, 6 h. AID 1662. inhibition, % at 7.5 µM. 300,000 tested, 1.3% active;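 active = mean replicate score, as percent of positive control median, at least 50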;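 also: strain carries kanamycin resistance gene driven by streptokinase promoter and grows in 40 µg/ml kanamycin; loss of luminescence reflects streptokinase promoter inhibition or plain growth inhibition; 0% = median of DMSO wells and 100% = positive control at its reference dose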
MPTP block = permeability transition pore inhibition; isolated mouse mitochondria, Ca2+ swelling absorbance, 30 min; inhibition, % at 10 µM; 360,000 tested, 1.4% active;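 active = inhibition of 50% or more, scaled per plate between neutral and stimulator controls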;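 also: 0% = DMSO wells given calcium and 100% = 1 mM EGTA wells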
Calb FLC = C. albicans growth modulation with fluconazole; C. albicans CaCi-2 (fluconazole-resistant clinical isolate) + fluconazole, Alamar Blue growth, 48 h; growth inhibition, % (concentration not given with the values); 300,000 tested, 0.57% active; AID 1979;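 active = growth inhibition above about 58% in most replicates, limit read from the data, passing the limit was not always enough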;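 also: all wells also contain fluconazole at 8 µg/ml as a sub-toxic cotreatment; 0% = median of DMSO wells and 100% = median of geldanamycin control wells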
Mdm2 MdmX conf = human Mdm2/MdmX binding inhibition, confirmed; 10,000 tested, 55% active; shares compounds with Mdm2 MdmX PPI; AID 489028; inhibition, % at 8 µM; luminescent assay; in the data active = inhibition above about 40%
FLuc counter = counter-screen for Mdm2/MdmX inhibitors: full-length luciferase | AID 504607 | shares compounds with Mdm2 MdmX PPI | 6,200 tested, 77% active | SaOS-2 full-length luciferase counterscreen, luminescence | inhibition, % at 8 µM;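 active = mean inhibition at 8 µM reaching about 37%, which flags the compound as non-specific, limit read from the data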;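 also: p53-null SaOS-2 cells with luciferase driven by a doxycycline-inducible promoter; compound on cells about two nights before reading with doxycycline added after day one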
Starred values were filed as active, the others as inactive; · = no result given; + = active, no number.

SMILES	Beta cell apopt	Mdm2 MdmX PPI	CSC inhib	SKKanGAS inh	MPTP block	Calb FLC	Mdm2 MdmX conf	FLuc counter
C=C[C@@H]1c2c(F)cccc2N(S(=O)(=O)c2ccc(C)cc2)[C@H](c2ccc(OC(C)=O)cc2)C1(C#N)C#N	-1	37	112*	·	0	·	·	·
NC(=NCCc1c[nH]c2ccccc12)NC(=O)c1ccc(Cl)cc1	-7	9	43	-2	4	4	·	·
Cc1ccc(S(=O)(=O)Nc2cccc3c2O[C@H](CN(C)Cc2ccc(-c4ccccc4)cc2)[C@@H](C)CN([C@H](C)CO)C3=O)cc1	-11	53*	·	·	-2	·	17	·
O=C(CSc1ccc2ccccc2n1)N/N=C/c1ccccc1O	-5	61*	30	95*	-1	-4	68*	74*
CCOC(=O)c1c(C)[nH]c(C(=O)OCC(=O)Nc2cc(C)c(Cl)cc2OC)c1C	10	54*	7	8	0	-4	19	·
Cc1ccc(S(=O)(=O)c2nc(-c3ccccc3F)oc2N2CC(C)OC(C)C2)cc1 (configuration not stated)	·	23	14	31	-1	8	·	·
CN1CCN(c2ccc(Cl)cc2NC(=O)c2ccc(S(=O)(=O)N3CCCCCC3)cc2)CC1	-5	67*	30	9	2	16	39	72*
CC(C)(C)C(=O)/C(=C/c1ccc(Cl)cc1)n1cncn1	-52	99*	30	-1	0	-1	100*	0
COc1ccc(C(CC(=O)O)c2ccc3c(c2)OCO3)cc1 (configuration not stated)	-1	23	-9	-2	-1	8	·	·
c1ccc2c(-c3ccc(OCCN4CCCCC4)cc3)c(-c3ccsc3)sc2c1	7	68*	103*	·	0	·	25	·
c1ccc(C2=Nn3c(nnc3-c3n[nH]c4c3CCC4)SC2)cc1	·	71*	-9	-3	2	-6	51*	89*
COC(=O)c1ccc2c(c1)sc(=NC(=O)CCS(=O)(=O)c1ccccc1)n2C	·	51*	10	-7	-2	41	44*	77*
C=CCN=C1NN=C(c2cc(C)n(CC=C)c2C)CS1	2	87*	18	8	1	-20	89*	50*
Cc1ccc(S(=O)(=O)Nc2ccc(O)c(Sc3ncn[nH]3)c2)cc1	·	17	4	-6	-1	10	·	·
CCOc1ccc(CN(C)C(=O)CCNC(=O)c2ccco2)cc1	-7	1	-5	·	-2	·	·	·
CCCOc1ccc(NC(=O)CC2C(=O)N(CC)C(=S)N2CCCN2CCN(Cc3ccccc3)CC2)cc1 (configuration not stated)	13	81*	25	-1	8	-30	46*	65*
Cc1cc(C)n(S(=O)(=O)/C=C/c2ccccc2)n1	-11	73*	-14	4	1	-19	89*	52*
CCOC(=O)C1=C[C@@H](C(C)C)N(S(=O)(=O)c2ccc([N+](=O)[O-])cc2)[C@H]1c1ccccc1	·	·	·	·	2	·	·	·
CC(=O)NCCC(=O)Nc1ccc(C)c(F)c1	-5	10	-9	-2	0	21	·	·
COc1ccc(C(CNC(=O)c2oc3ccc(C)cc3c2C)N2CCCCC2)cc1 (configuration not stated)	·	20	·	-6	2	1	·	·
CC(C)c1ccc(/C=N/NC(=O)c2cc(-c3cccc([N+](=O)[O-])c3)n[nH]2)cc1	4	51*	62	11	20	10	17	·
CN(C)S(=O)(=O)n1cc(/C=C(\NC(=O)c2ccccc2Cl)C(=O)N2CCOCC2)c2ccccc21	0	62*	-1	-4	-1	34	-5	·
CCN(CC(=O)Nc1ccc(OC)cc1)C(=O)c1ccc([N+](=O)[O-])cc1	-12	-23	-5	-5	3	-14	·	·
COc1ccc(Nc2ccnc3ccccc23)cc1	18	65*	-6	-6	0	-6	57*	34
Cc1cc(OCc2nc(-c3ccc(NC(=O)c4cccnc4)cc3)no2)ccc1Cl	125*	62*	-9	-11	-1	-16	11	·
SMILES	Beta cell apopt	Mdm2 MdmX PPI	CSC inhib	SKKanGAS inh	MPTP block	Calb FLC	Mdm2 MdmX conf	FLuc counter
CCCC(C)C(=O)Nc1nc(C)c(-c2csc(Nc3ccccc3OC)n2)s1 (configuration not stated)	2	5	55	13	0	0	·	·
COc1cc([N+](=O)[O-])ccc1NC(=O)Nc1ccc2c(c1)OCCO2	11	-6	-6	0	2	-17	·	·
Cc1c(C(=O)NCc2cccnc2)oc2ccc(S(=O)(=O)N3CC(C)CC(C)C3)cc12 (configuration not stated)	6	19	-9	1	-1	-4	·	·
Cc1ccc(-c2cnn3c(N4CCOCC4)cc(C)nc23)cc1	-8	64*	5	2	1	6	69*	+
O=C(Nc1nc(-c2ccccn2)cs1)c1ccco1	32	51*	1	59*	0	17	24	·
S=C(NCCNCc1ccccc1)NC1CCCCC1	19	51*	47	22	·	-4	11	·
COc1ccccc1-n1cnc2cc(NCc3cccs3)ccc21	14	51*	-7	19	-1	3	55*	80*
O=C(NC(=S)Nc1ccccc1N1CCCC1)c1ccccc1[N+](=O)[O-]	-1	·	10	6	0	1	·	·
